In PMC10668032, “Altered binding affinity of SIX1-Q177R correlates with enhanced WNT5A and WNT pathway effector expression in Wilms tumor” one finds binding signal data, which are given here for 109 sequences.

Whole data set: some 33,000 sequences, median “e-score” near -0.05, cut for the highest 2% near 0.38. The sample holds the highest values, similar sequences and a random draw of the others, so the mix is not that of the screen.

This test addresses T1, SIX1-Q177R homeodomain (human, UniProt Q15475 108-198, Q177R).
T1 sequence: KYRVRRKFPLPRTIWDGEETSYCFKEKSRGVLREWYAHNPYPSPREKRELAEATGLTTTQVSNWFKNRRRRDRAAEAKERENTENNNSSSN
Description: universal protein binding microarray; Universal all-10-mer PBM (8x60K, AMADID 030236), 300 nM GST-tagged protein, Alexa Fluor 488 anti-GST; buffer, salt, pH and temperature not stated (as in Berger); high values mean tight binding. Conditions: protein: ivt; tags: N-terminal GST; dsDNA, one strand shown. In outline:
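Binding of GST-tagged homeodomains is given as 8-mer E-scores from the Universal PBM Analysis Suite. The proteins were produced by in vitro transcription/translation, quantified by anti-GST western blot against a recombinant GST standard curve, and applied in duplicate at 300 nM final concentration to universal 'all 10-mer' protein binding microarrays (8×60K format).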
On to CCACTACA, for which the binding signal came out at 0.298 ± 0.0151 E-score. The result for AACACAAC reads 0.176 ± 0.0727 E-score; that for CACCCATG, 0.34 ± 0.0139 E-score.

Take ACTCTGAC: the binding signal was 0.172 ± 0.00272 E-score.

For the sequence GTCGTGCA, the binding signal came out at 0.181 ± 0.0113 E-score. In the case of AGAACACG, the binding signal was 0.356 ± 0.0118 E-score.

Regarding CCCCTAAG, the binding signal was found to be 0.172 ± 0.0119 E-score. The result for CCGTATCA reads 0.245 ± 0.0466 E-score; that for CGCAATAC, 0.276 ± 0.0226 E-score. Turning to ACACTTCG, the binding signal was 0.327 ± 0.0333 E-score. As to CGTGTATC, the binding signal worked out at 0.39 ± 0.00909 E-score. In the case of ACTTACGC it was 0.164 ± 0.00788 E-score. For GGAGGGTA, the binding signal was 0.224 ± 0.0107 E-score. In the case of CGTATGAC it was 0.199 ± 0.0291 E-score; in that of ACCACTGG, 0.153 ± 0.00392 E-score. Regarding GGTATCCA, the binding signal stood at 0.3692 ± 0.00211 E-score. In the case of GACTCCTA it was 0.2147 ± 0.000728 E-score; in that of GTGTGTCA, 0.369 ± 0.0056 E-score. In the case of GACAGGGC it was 0.162 ± 0.0431 E-score; in that of AGGGGGTG, 0.396 ± 0.00554 E-score.

In the case of ACACCTAC, the binding signal came out at 0.4555 ± 0.00215 E-score. The result for GACACACC reads 0.422 ± 0.0192 E-score; that for CACGTATA, 0.2103 ± 0.000226 E-score. Regarding ACCCGGCT, the binding signal came out at 0.202 ± 0.0126 E-score. In the case of ACCTCGGA it was 0.175 ± 0.0387 E-score; in that of GTGTAAAA, 0.401 ± 0.049 E-score; in that of ACCCCCCC, 0.31 ± 0.0449 E-score.

With GCTAACAC, the binding signal stood at 0.417 ± 0.0145 E-score. The result for CCCGTCTC reads 0.239 ± 0.00285 E-score; that for CTCCACAC, 0.251 ± 0.0305 E-score. Turning to ATGGGGTG, the binding signal amounted to 0.342 ± 0.0155 E-score. The result for CCACCTCC reads 0.159 ± 0.00267 E-score; that for AGGTGTCC, 0.464 ± 0.0052 E-score; that for ACAACACA, 0.232 ± 0.0598 E-score. As to GCGGTCGA, the binding signal came to 0.152 ± 0.00747 E-score.

As for CGGTGTTA, the binding signal amounted to 0.4847 ± 0.00334 E-score. In the case of CACCAACG it was 0.335 ± 0.0249 E-score; in that of CACGGCTC, 0.154 ± 0.0275 E-score. The result for AAGTCGTG reads 0.169 ± 0.0361 E-score; that for ATCCGAGG, 0.1653 ± 0.000757 E-score. Turning to CAACTACA, the binding signal was 0.2474 ± 0.00148 E-score. For the sequence ATAACACC, the binding signal worked out at 0.479 ± 0.0087 E-score.

CGGGTACG: the binding signal was found to be 0.182 ± 0.00752 E-score.

Turning to CCCGTAGG, the binding signal came to 0.178 ± 0.00511 E-score. The result for CACTATCC reads 0.196 ± 0.0388 E-score; that for ATACCCGC, 0.266 ± 0.0158 E-score; that for AAGACACA, 0.174 ± 0.0361 E-score.

As for ATCACACG, the binding signal worked out at 0.318 ± 0.0128 E-score. Take CACACTCG: the binding signal came out at 0.3527 ± 0.00165 E-score. The result for GGGTGCCA reads 0.2 ± 0.0639 E-score. In the case of AATTGCAC it was 0.151 ± 0.0498 E-score; in that of GTTCCGGA, 0.175 ± 0.0199 E-score; in that of GTGTAGAA, 0.427 ± 0.0121 E-score. The result for ACACCCCG reads 0.466 ± 0.00875 E-score; that for CGGGACAC, 0.42 ± 0.00537 E-score. For ACGCCCCT, the binding signal is 0.205 ± 0.0263 E-score. For CAGTGTTA, the binding signal worked out at 0.402 ± 0.00939 E-score.

Consider CGATACTC, for which the binding signal was determined as 0.211 ± 0.00408 E-score. In the case of ACACCGTG it was 0.472 ± 0.00577 E-score; in that of CCGACACC, 0.488 ± 0.0101 E-score; in that of CGACACCA, 0.488 ± 0.00517 E-score. The result for AGTGTGGC reads 0.193 ± 0.0161 E-score; that for AACCCCAC, 0.222 ± 0.0452 E-score.

For CCAGACAC, the binding signal stood at 0.37 ± 0.0149 E-score.

As to CACCGCTC, the binding signal was 0.27 ± 0.013 E-score. The result for CACGTGGG reads 0.16 ± 0.0172 E-score. The result for CACTATTA reads 0.158 ± 0.0138 E-score; that for CACCTTAA, 0.172 ± 0.0487 E-score. In the case of CTAAACAC it was 0.364 ± 0.00812 E-score.

Take AACCCCGT: the binding signal was found to be 0.174 ± 0.0274 E-score. The result for TCGTGTAA reads 0.434 ± 0.0291 E-score; that for AGTCAGAG, 0.156 ± 0.0606 E-score; that for GATGACCC, 0.211 ± 0.0466 E-score. For the sequence CCTGATAC, the binding signal came out at 0.202 ± 0.0295 E-score. In the case of CAAGTGTA, the binding signal was found to be 0.392 ± 0.0272 E-score.

Turning to CGTGTTTA, the binding signal stood at 0.346 ± 0.0127 E-score. CGATACCG: the binding signal is 0.233 ± 0.0113 E-score. The result for ACGTGTCC reads 0.347 ± 0.017 E-score; that for AACACTTA, 0.328 ± 0.0332 E-score; that for CACTATAA, 0.253 ± 0.0572 E-score. The result for AGATGGAG reads 0.181 ± 0.00463 E-score; that for CGGATCCG, 0.183 ± 0.00497 E-score; that for CGAACGGA, 0.21 ± 0.0321 E-score. In the case of CACACCCC it was 0.402 ± 0.0285 E-score; in that of CTCCCGCA, 0.155 ± 0.0331 E-score; in that of ACACGATG, 0.3915 ± 0.00105 E-score.

As for AGTGTCGA, the binding signal stood at 0.408 ± 0.0268 E-score. The result for GGTTGCAC reads 0.183 ± 0.0188 E-score; that for AAACACAC, 0.344 ± 0.0104 E-score.

As for CACACGGA, the binding signal came out at 0.253 ± 0.0652 E-score.

On to GGCACACA, for which the binding signal was 0.179 ± 0.0131 E-score. In the case of AGTGTGAG it was 0.208 ± 0.00245 E-score; in that of CGGATACA, 0.294 ± 0.0106 E-score; in that of GGAGTGTA, 0.417 ± 0.0148 E-score. In the case of CACCGTTC it was 0.3236 ± 0.00306 E-score; in that of ACTGGGAG, 0.223 ± 0.0162 E-score; in that of CACCTTTC, 0.195 ± 0.00584 E-score. On to AACTCCCG, for which the binding signal amounted to 0.181 ± 0.0506 E-score. Take CGGAGTCA: the binding signal came to 0.356 ± 0.0051 E-score.

Turning to CCCCAAGA, the binding signal was found to be 0.156 ± 0.0279 E-score. The result for GGGTCGAA reads 0.182 ± 0.0133 E-score; that for AGAGTACA, 0.186 ± 0.00263 E-score; that for ACACGAGT, 0.4013 ± 0.00247 E-score. Turning to CGTGATAC, the binding signal worked out at 0.248 ± 0.0091 E-score. In the case of ACCAACAC it was 0.41011 ± 0.000354 E-score; in that of ACACCTCG, 0.453 ± 0.00735 E-score.

On to ACCAGGTG, for which the binding signal was found to be 0.217 ± 0.0167 E-score. As for ACACTTGC, the binding signal was found to be 0.363 ± 0.0273 E-score. On to CCCTGCAG, for which the binding signal was found to be 0.185 ± 0.0216 E-score.
